According to the supplement of paper PMC3334620:
In all, about 33,000 sequences were measured (“E-score (-0.5 to 0.5)”: median about -0.0059, highest 2% from about 0.26 on). The sample as a whole holds a higher share of the highest values than the screen did.

Each sequence was assayed against T1, Cin5 (UniProt P40917) (assay: PBM E-score (8-mer binding enrichment) (E-score (-0.5 to 0.5)); higher = stronger / more preferred TF binding). Settings: protein concentration: 100 nM; construct: GST-full length.
T1 sequence: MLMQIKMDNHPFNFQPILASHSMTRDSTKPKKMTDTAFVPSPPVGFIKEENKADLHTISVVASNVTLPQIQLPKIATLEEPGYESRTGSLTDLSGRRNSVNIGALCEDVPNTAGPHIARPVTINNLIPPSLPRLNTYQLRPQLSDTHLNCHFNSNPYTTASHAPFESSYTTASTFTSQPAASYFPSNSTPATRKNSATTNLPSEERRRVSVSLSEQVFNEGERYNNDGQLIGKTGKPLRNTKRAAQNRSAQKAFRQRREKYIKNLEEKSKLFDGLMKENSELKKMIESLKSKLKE
Experimental: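 Universal 'all 10-mer' protein binding microarrays (Agilent AMADID 015681) probed with GST-tagged S. cerevisiae TFs (full-length or DBD) made by in vitro transcription/translation (PURExpress), about 100-200 nM. Bound TF was detected with fluorescent anti-GST. Each ungapped 8-mer (which stands for itself and its reverse complement) is scored by the PBM enrichment score (E-score), a modified Wilcoxon-Mann-Whitney statistic from -0.5 to +0.5, computed with the Universal PBM Analysis Suite. Scale: above 0.35 generally sequence-specific binding.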

In order of rising “PBM E-score” value:
1. CACGGGGG  -0.401
2. CGCTGGGC  -0.295
3. CGGACCCC  -0.295
4. AGGACCGG  -0.294
5. GAGGGCCC  -0.254
6. ACTCCTGG  -0.216
7. CCCCTCAG  -0.211
8. CTTTGGTA  -0.205
9. CCCTGGTA  -0.196
10. CCTTCATC  -0.183
11. CAACGGTA  -0.181
12. GCTACGGA  -0.165
13. GTAGAACA  -0.165
14. ACCACCCT  -0.163
15. CTGCATTA  -0.154
16. CCACAACG  -0.153
17. CGTAAAGC  -0.147
18. CCGGGGCG  -0.146
19. CACGGCCA  -0.145
20. GTGGGAAC  -0.144
21. GGTCCTAA  -0.143
22. AGCAGCCC  -0.142
23. CACTGGGC  -0.14
24. AGGGTGTC  -0.136
25. ACCGGGGC  -0.136
26. GGCTGTAA  -0.129
27. GCCACGCC  -0.127
28. CAGAGCAC  -0.123
29. ACCACAAG  -0.117
30. ATCGCCCA  -0.11
31. TACGGGAA  -0.108
32. ATGTGCGA  -0.106
33. CTACCCTA  -0.101
34. ATTAGGGC  -0.0867
35. ACTACCAG  -0.086
36. CCTATCCG  -0.0857
37. ACCGCTCG  -0.0731
38. CAGGAAGA  -0.0593
39. AGCCGACG  -0.0574
40. CAAAGACG  -0.0507
41. CTATGATC  -0.0495
42. GTCAGCGA  -0.0481
43. ATGGCTGC  -0.0428
44. ACGCAGCC  -0.0404
45. ACAACCCG  -0.0389
46. ACGCAAAT  -0.0291
47. ACCGTTAT  -0.0275
48. CGAACAAG  -0.0215
49. CGTAGGTA  -0.0204
50. CGTAAGGC  -0.0166
51. CTTAGGTC  -0.0156
52. ATGCTATC  -0.00354
53. CCGGTACA  -0.00292
54. GGGCAGGA  -0.00266
55. GAATGTGA  0.00014
56. GTGCATCA  0.00241
57. CCCCATAA  0.00568
58. CGAACGCG  0.00852
59. GCGCGGGA  0.012
60. CCCTATGC  0.0135
61. CTCAGGTA  0.0217
62. GTACTCGA  0.0237
63. CTGTGATA  0.0273
64. CACGGTGG  0.0279
65. CCTAATCC  0.029
66. CCTATCTC  0.0294
67. AATATGAG  0.0321
68. TCACCGGA  0.0333
69. CACCTCTA  0.0362
70. AGAGTTAA  0.0368
71. CAGAACGA  0.0474
72. CTGATCGC  0.0487
73. CCCCGCGA  0.05
74. GGAACAAC  0.0525
75. AATAATCC  0.0532
76. CTTATCTC  0.0536
77. CCTCACGC  0.0561
78. AGGAATGA  0.0586
79. CGCGTATC  0.06
80. ATTTGATC  0.0618
81. CCGCGGGC  0.0691
82. GGCAACTA  0.0726
83. AAGGAAAT  0.0752
84. GTGCAAGA  0.0774
85. CCGCGGAG  0.0845
86. GATATGAA  0.0853
87. ACGCTCAC  0.0871
88. AAATGGAA  0.0906
89. CATAATGG  0.0936
90. ATGCATCG  0.098
91. AAATGTAG  0.101
92. CGATGTAA  0.102
93. AGGTCGAC  0.102
94. CGCAACTC  0.103
95. AACCCTAT  0.107
96. CAATGTGA  0.117
97. CGATCACG  0.117
98. ACTATCTC  0.121
99. AGAAACCA  0.123
100. TATATGAA  0.129
101. ATAGTCAC  0.129
102. GTTATCTA  0.131
103. ATTAGGTG  0.131
104. AGTAATTG  0.132
105. ATTGGTGC  0.134
106. ATTCTTCG  0.138
107. AAATGTAA  0.14
108. CGGAATGA  0.146
109. ACTATCTA  0.148
110. AACTCGAT  0.15
111. ATTATCTG  0.152
112. GATAATCA  0.159
113. TCAATGAA  0.159
114. AATATGAC  0.163
115. ATGCATTC  0.163
116. AACTCAAT  0.165
117. AGATGTAA  0.169
118. GATAATCC  0.17
119. GAATGGAA  0.181
120. AAACTAAG  0.185
121. ACATGATA  0.187
122. ACAATTGT  0.188
123. AAATGTAC  0.19
124. ACTAACAT  0.192
125. GCGCGGAA  0.192
126. CGTAACCA  0.192
127. AGTAATAA  0.193
128. AGAACAAA  0.194
129. AAACTAAA  0.199
130. GTGTGATA  0.2
131. AGTAATAC  0.2
132. TATAATGA  0.21
133. AGTAAGCC  0.216
134. TGAACAAA  0.217
135. CGTAATAG  0.223
136. CGTAATTC  0.228
137. GAATGTAA  0.241
138. TATAATAA  0.241
139. GTTAGGTA  0.242
140. AATAATCG  0.247
141. ATTTGGTA  0.252
142. AATAATCA  0.257
143. AATATGAA  0.258
144. CATAATCC  0.265
145. ATGTGATA  0.266
146. CGCAACTA  0.267
147. ATTAGGTC  0.271
148. ATTAGGTA  0.271
149. CGAACAAA  0.272
150. CCGCGGAA  0.272
151. AAATGTAT  0.276
152. CTTATCTA  0.276
153. GGGAATGA  0.277
154. AGTAATAG  0.279
155. TAATGGAA  0.281
156. ATGCATCA  0.287
157. TAATGTGA  0.292
158. GTTTGGTA  0.296
159. AATATGAT  0.297
160. ATTATCTC  0.306
161. AGTAATAT  0.306
162. AAACTAAT  0.312
163. ATATGATA  0.314
164. ATTATCTA  0.315
165. CCGCGGGA  0.316
166. GGAACAAA  0.32
167. CATAATCG  0.324
168. TGATGTAA  0.329
169. TAATGTAA  0.33
170. CTTAGGTA  0.337
171. ATGCATTA  0.341
172. TATAATCA  0.342
173. CGTAATCC  0.383
174. CATAATCA  0.385
175. CGTAAGCC  0.39
